Data from PubChem BioAssay AID493012 (Sanford-Burnham Center for Chemical Genomics, 2011).
Screen size: about 330,000 compounds; about 930 (0.28%) were called active. The list comes from a sample in which actives are over-represented; it also holds similar structures and randomly drawn compounds. Values without a mark were called inactive.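 Rule for the calls: active = inhibition of at least 40% at 20 µM, with no more than 30% in the related APOBEC3A deaminase screen; inactive = the rest.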

Target: DNA dC->dU-editing enzyme APOBEC-3G (Homo sapiens) (UniProt Q9HC16)
Sequence (Q9HC16 whole entry, looked up): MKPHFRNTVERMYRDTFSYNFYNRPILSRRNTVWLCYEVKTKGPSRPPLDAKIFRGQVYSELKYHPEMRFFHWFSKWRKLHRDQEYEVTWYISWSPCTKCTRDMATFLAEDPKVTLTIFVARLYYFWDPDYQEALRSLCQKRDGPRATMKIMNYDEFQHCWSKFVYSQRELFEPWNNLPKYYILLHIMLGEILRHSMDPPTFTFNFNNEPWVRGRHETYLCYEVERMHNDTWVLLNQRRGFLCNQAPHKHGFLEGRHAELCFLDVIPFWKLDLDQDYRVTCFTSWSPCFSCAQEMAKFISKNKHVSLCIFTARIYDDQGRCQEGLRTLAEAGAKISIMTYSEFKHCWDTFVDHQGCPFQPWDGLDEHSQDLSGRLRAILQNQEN
Assay: inhibition of human A3G ssDNA deamination – biochemical, fluorescence, single-stranded DNA substrate, uHTS, primary screen (AID 493012);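 note: plate controls were DMSO wells with A3G for no effect and wells lacking A3G enzyme for full effect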
Details: recombinant A3G, ssDNA deamination FAM/TAMRA fluorescence; at 20 µM; hits give high values

Row | Structure (SMILES) | inhibition
1 | Cc1ccc(S(=O)(=O)N(C)CC(=O)NCCc2c[nH]c3ccccc23)cc1 | 49.6% (active)
2 | CNC(=O)c1sc(Nc2ccc(OCc3ccccc3)cc2)nc1C | -1.98%
3 | COc1ccc(C2CC(c3ccc([N+](=O)[O-])cc3)=NN2C(C)=O)cc1 (stereo unspecified) | 1.76%
4 | COc1ccc(-c2nc(SCC(=O)N3CCCC3)n[nH]2)cc1 | -17.7%
5 | CCOC(=O)C1=C(c2ccccc2)NC(=O)NC1c1cc(OCC)c(O)c([N+](=O)[O-])c1 (stereo unspecified) | -2.96%
6 | CCCn1c(NC(=O)C23CC4CC(CC(O)(C4)C2)C3)nc2ccccc21 | -2.56%
7 | CN(c1ccccc1)S(=O)(=O)c1ccc(Cl)c(C(=O)NCCc2c[nH]c3ccccc23)c1 | -7.53%
8 | CCC(=O)Nc1ccc(C(=O)Nc2cc(C)on2)cc1 | 2.01%
9 | CCCNC(=S)N1CCC(NC(=O)C23CC4CC(CC(C4)C2)C3)CC1 | -5.11%
10 | COc1ccc(/C=N/NC(=O)C(C)N(c2ccc(OC)cc2)S(C)(=O)=O)cc1 (stereo unspecified) | -4.56%
11 | CC(=O)Nc1ccc(S(=O)(=O)NCCC(=O)N2CCN(c3ccccc3Cl)CC2)cc1 | -2.43%
12 | O=C(CN1CCN(C2CCS(=O)(=O)C2)CC1)N1N=C(c2ccc(Cl)cc2)CC1c1ccco1 (stereo unspecified) | -3.9%
13 | CCn1c(CNS(=O)(=O)c2ccc(Cl)cc2)n[nH]c1=S | 30.3%
14 | S=c1[nH]nc(-c2cc(-c3ccccc3)n[nH]2)n1/N=C/c1c2ccccc2cc2ccccc12 | 43.4% (active)
15 | Nc1nonc1-n1nnc(C(=O)N/N=C/c2ccc(Cl)cc2)c1-c1ccc2c(c1)OCO2 | 1.23%
16 | Cc1occc1-c1nnc(SCC(=O)NC2(C#N)CCCC2)n1C | -13.5%
17 | Cc1noc(C)c1CSc1nc2cc(S(=O)(=O)N3CCOCC3)ccc2o1 | 45.8% (active)
18 | CC(=O)N1CC[n+]2c(-c3ccc([N+](=O)[O-])cc3)csc21 | 54.4% (active)
19 | CCc1c(C)[nH]c(=S)c(C#N)c1C | 40.3% (active)
20 | Cc1cc(-c2n[nH]c(=S)n2/N=C/c2ccco2)n[nH]1 | 44.7% (active)
21 | CC(=O)N1C(=O)/C(=C2\SC(=S)N(NC(=O)c3ccc(O)cc3)C2=O)c2ccccc21 | 1.88%
22 | O=C(Cc1ccsc1)N1CCN(S(=O)(=O)c2cc(C(F)(F)F)cc(C(F)(F)F)c2)CC1 | -3.29%
23 | CCOC(=O)C(Sc1ncc(C#N)c(N)n1)C(C)C (stereo unspecified) | 1.62%
24 | O=C(Cn1cnc2cc([N+](=O)[O-])ccc2c1=O)NC(=O)NCc1ccccc1 | -6%

Row | Structure (SMILES) | inhibition
25 | Cc1sc(NC(=O)c2ccc3ncsc3c2)c(C(N)=O)c1C | -14.1%
26 | S=c1[nH]nc(-c2ccco2)n1/N=C/c1ccccc1 | 44.3% (active)
27 | CC(C)(C)NC(=O)Cn1cnc([N+](=O)[O-])n1 | -1.06%
28 | Cc1ccc([N+](=O)[O-])c(OCCCNCC(C)O)c1 (stereo unspecified) | -8.53%
29 | CCC(C)(C)NC(=O)c1cc([N+](=O)[O-])ccc1N1CCCCC1 | -0.515%
30 | Cc1ccc(C(=O)c2c(NC(=O)c3ccccc3)sc(C)c2C)cc1 | 43.3% (active)
31 | CCc1cccc(NC(=O)C2CCCN(S(=O)(=O)c3ccc4[nH]c(=O)ccc4c3)C2)c1 (stereo unspecified) | -3.15%
32 | CCC(C)(C)NC(=O)C1c2ccccc2Oc2ccccc21 | -0.78%
33 | CCOc1ccc(NC(=O)Nc2cc(C)on2)cc1 | 65.3% (active)
34 | O=C1CC(Sc2ncn[nH]2)C(=O)N1c1ccccc1 (stereo unspecified) | 41.6% (active)
35 | O=C(NCC(=O)N1CCCC(C(F)(F)F)C1)c1ccccc1F (stereo unspecified) | -2.23%
36 | CCOc1ccc(-c2n[nH]c(=S)n2/N=C/c2cc3c(cc2[N+](=O)[O-])OCO3)cc1 | 1.59%
37 | CCOC(=O)C1=C(N)N2C(=O)C(C)SC2=C(C(=O)OCC)C1c1cc(OC)c(OC)c(OC)c1 (stereo unspecified) | -2.88%
38 | N#Cc1ccccc1-n1c(N)c(C(=O)N2CCCC2)sc1=S | 25.4%
39 | COc1cccc(C(=O)CC(=O)C(=O)Nc2ccc([N+](=O)[O-])cc2C)c1 | 51.3% (active)
40 | O=C(COc1cc(Cl)c(Cl)cc1Cl)NC(=O)NC1CCCC1 | -1.68%
41 | O=C(Cc1ccc(Br)cc1)NCCc1ccccc1 | -5.45%
42 | COc1ccc(CNC(=O)C2CCN(C(=O)c3ccco3)CC2)cc1 | -11.5%
43 | Cc1ccc(OCc2n[nH]c(=S)n2-c2ccccc2)cc1 | 9.43%
44 | COc1ccc(C2CC(c3ccccc3)=NN2C(=O)COC(=O)COc2ccccc2)cc1 (stereo unspecified) | -5.97%
45 | Cn1cccc1C(=O)NC(=O)COC(=O)Cc1coc2ccc3ccccc3c12 | -8.11%
46 | O=C(CSc1nccc(=O)[nH]1)Nc1ccc(N2CCOCC2)c(Cl)c1 | 1.54%
47 | COc1cccc(NCCC(=O)c2cccc([N+](=O)[O-])c2)c1 | 1.63%
48 | COc1ccc(CNC(=O)C(=O)N2CCC3(CC2)OCCN3S(=O)(=O)c2ccc(C)cc2)cc1 | -5.73%

Row | Structure (SMILES) | inhibition
49 | N#CCC(=O)Nc1ccc(C(=O)OCC(=O)Nc2sc3c(c2C#N)CCCC3)cc1 | -9.04%
50 | CC1(C)C[C@H]2C3=CCC4[C@@]5(C)CC[C@H](O)[C@](C)(CO)C5CC[C@@]4(C)[C@]3(C)C[C@@H](O)[C@@]2(CO)[C@@H](O)[C@@H]1O (stereo partly specified) | -1.86%
51 | Cc1ccnc(-n2sc3ccccc3c2=O)n1 | 87% (active)
52 | COc1ccc(N2CC(C(=O)NCCS(=O)(=O)N3CCN(c4ccccc4)CC3)CC2=O)cc1 (stereo unspecified) | -3.81%
53 | CCOC(=O)c1sc(=S)n2c1[nH]c(=O)c1ccc(C(=O)OC)cc12 | 41.3% (active)
54 | O=C(Nc1ccc(-c2ccc3nncn3n2)cc1)C1CCCCC1 | -1.63%
55 | N#Cc1c(Cl)nc(-c2cccnc2)nc1-c1ccccc1 | -2.3%
56 | CCCCn1c(N)c(N(CCOC)C(=O)c2sc3ccccc3c2Cl)c(=O)[nH]c1=O | -7.98%
57 | C=C(C)C(=O)Nc1cccc(C2=NOC3(C2)C[C@H](C(N)=O)N(C(=O)C(c2ccccc2)c2ccccc2)C3)c1 (stereo partly specified) | 53.1% (active)
58 | COc1ccc2[nH]c(=S)cc(C)c2c1 | 45.8% (active)
59 | CC(C)C1Nc2c(C(=O)O)cccc2C(Nc2ccccc2C(=O)O)C1(C)C (stereo unspecified) | 3.35%
60 | COc1ccc(-n2nc(C(=O)NCC(=O)Nc3cccc(C)n3)c3ccccc3c2=O)cc1 | -3.64%
61 | CCC(C)NC(=O)C1c2ccccc2Oc2ccccc21 (stereo unspecified) | -4.18%
62 | S=c1[nH]ccn1-c1ccc(Cl)cc1 | 69.9% (active)
63 | O=c1c2ccccc2nnn1CSc1nc2sc3c(c2c(=O)n1CC1CCCO1)CCC3 (stereo unspecified) | -0.082%
64 | COc1ccc(NC(=O)c2sc(N3CCOCC3)nc2-c2ccccc2)c(OC)c1 | -6.69%
65 | COc1ccc(N2C(=O)CC(SC(C)C)C2=O)cc1 (stereo unspecified) | -8.49%
66 | Cc1cccc(NC(=O)C2CCCN(C(=O)Nc3ccc(F)cc3)C2)c1C (stereo unspecified) | -9.22%
67 | Cn1c(=O)c2c(SCC(=O)NCC3CCCO3)nc(CC(C)(C)C)nc2n(C)c1=O (stereo unspecified) | -3.25%
68 | CCCn1c(O)c(CN2CCCC(C)C2)c(C)c(C#N)c1=O (stereo unspecified) | -4.49%
69 | CC(C)(C)C(=O)c1cnc(Nc2ccccc2)s1 | 17.8%
70 | CCOC(=O)C(NC(C)=O)C(=O)Nc1ccc(OC)cc1 (stereo unspecified) | -5.93%
71 | Cc1ccc(NCc2n[nH]c(=S)n2-c2ccccc2)cc1Cl | 10.6%
